# Measured values as given in ChEMBL document CHEMBL3988442, “University of Dundee, Small-Polar-MMV Screening Library” (2021).
# Target: AMP-activated protein kinase, AMPK (Homo sapiens) (UniProt P54646+O43741+P54619+Q9UGJ0+Q9Y478+Q13131+Q9UGI9)
# Assay: AMP-dependent Kinase enzyme assay. An in vitro enzyme assay that detects ADP turnover that is directly proportional to AMPK activity. This uses naive AMPK that is activated during the assay with MK-8722
# Assay type: functional
# Parameters: scale not given: direction of the effect not stated beside the values
# Settings: 30 µM
row,Structure (SMILES),Percent Effect
1,NC(=O)CC1CCCN(c2cncc(SCc3ccccc3)n2)C1 (stereo not given),25.3%
2,Cc1ccc(C(=O)NC2CCN(C(C)C)C2)c(=O)[nH]1 (stereo not given),-2.69%
3,CC(C)c1nn(C)cc1CNCc1ccnc(N(C)C)c1,-4.28%
4,Fc1ccc(C2(CNCC(F)F)CCOC2)cc1 (stereo not given),3.05%
5,O=C(CCC1CCCO1)NCCCO (stereo not given),-4.81%
6,CN(C)CCNC(=O)CCC1CCN(C(=O)c2ccc(Cl)cc2O)CC1,9.06%
7,CN(C)C(=O)N1CCCC(C(=O)N(C)Cc2cnc(N)nc2)C1 (stereo not given),-2.52%
8,Cn1ncc2c(NC3CCC3)nc(-c3ccncc3)nc21,87.5%
9,O=C(CCc1nc(-c2ccsc2)no1)NCC1CCN(C2CC2)C1 (stereo not given),1.07%
10,COc1c(C)cnc(CN2CCn3c(C)nnc3C2)c1C,8.91%
11,CC(C)(CNc1cccc(Cl)c1)NC(=O)C1CCCN(CC(N)=O)C1 (stereo not given),40.1%
12,Nc1ncnc2nc(C3CCCCN3)ccc12 (stereo not given),15.5%
13,NCCc1cc(N2CCOCC2)nc(NC2CC2)n1,3.97%
14,O=C(CCn1ccnc1)N1CCC(c2nnc(-c3ccccn3)o2)CC1,1.44%
15,O=C(CCc1ccc(Cl)cc1)N[C@@H]1CC[C@@H](O)[C@@H]1O,14.5%
16,Cc1c(C(=O)N2CCC3(CCCNC3=O)C2)sc2nc[nH]c(=O)c12 (stereo not given),13.6%
17,CC(C)c1nn(C)cc1CNCc1cccnc1N(C)C,0.312%
18,CN1CCC(N(Cc2ccncc2)C(=O)COCC2CCCCO2)CC1 (stereo not given),1.82%
19,COC(=O)c1ccc(Cn2cnc(C#N)n2)cc1,1.34%
20,COc1cnc(N2CCN(C)CC2)nc1-c1ccnn1C,0.474%

row,Structure (SMILES),Percent Effect
1,Cc1nc(CN2CCN(S(=O)(=O)N3CCCCC3)CC2)oc1C,-4.45%
2,CN1CCCC1CCNC(=O)c1ccccc1-n1cnc(CN)c1 (stereo not given),7.02%
3,COC(=O)c1ccc2c(c1)CCCN2S(=O)(=O)c1cn(C)c(C)n1,-5.88%
4,Cc1ccc(C(C)N(C)C(=O)c2ccc(=O)n(C)c2)s1 (stereo not given),3.36%
5,CC(C)Cc1cc(CNC(=O)c2cccc3c2OCC3)no1,3.36%
6,Cc1ccc(C(=O)NCc2cc(F)ccc2N2CCCN(C)CC2)o1,9.19%
7,CCC(O)CN1CCN(C(=O)CCSC)CC1 (stereo not given),-2.43%
8,CC(C)(C)c1n[nH]cc1CNC1CCC(O)CC1 (stereo not given),-0.675%
9,COCCN1C[C@H]2CC[C@@H]1CN(C(=O)CCc1c(C)nn(C)c1C)C2,-4.69%
10,Oc1cc(C2CCCCN2Cc2cccs2)nc(-c2ccccn2)n1 (stereo not given),23.4%
11,CC(C)OCCN1CCC(Nc2ncc(Br)cn2)CC1,10.5%
12,CC(C)Cn1nc(-c2ccc(C(=O)O)cc2)cc1-c1ccc(F)cc1,22.7%
13,Cc1nc(C2CCCNC2)cc(N2CCc3nc(N)sc3C2)n1 (stereo not given),3.73%
14,Cc1ccc(-n2cc(CN3CCOCC(CN(C)C)C3)cn2)cc1C (stereo not given),8.42%
15,Cc1nc2n(n1)CC(NCc1ccc(Cl)c3cccnc13)CC2 (stereo not given),9%
16,CC(=O)N[C@H]1CCO[C@@H](c2cccc(NC(=O)c3cccc(F)c3)c2)C1,6.73%
17,COc1ccc(CC2(CO)CCN(c3cc(C(N)=O)ccn3)CC2)cc1,8.7%
18,CC1CN(C)CCN1C(=O)c1cccn1Cc1ccncc1 (stereo not given),1.97%
19,O=C1CC2(CCN(Cc3ccc(-c4ccccc4)s3)C2)C(=O)N1 (stereo not given),84.9%
20,CNC(=O)CN(C)C(=O)c1ccc(-c2nc(C)cs2)cc1,-2.2%
